# Reference: PubChem BioAssay AID1508600 (Functional Genomics Laboratory (NCATS/FGL), 2020)
# Hit rate of the full screen: of about 53,000 sequences, about 3,700 (7%) were called active.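 How the source made its calls: active means gene knockdowns whose robust z-score for IL-1 alpha signal is at least 2 or at most -2, so actives lie on both sides; inactive means the rest.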 The sample as a whole holds a higher share of actives than the screen did.
# Assay: Components of the Cytosolic LPS Sensing Pathway: Gene Identification via Genome-wide siRNA Screen;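 further: robust z of the log signal after scaling to non-targeting control siRNA wells of the plate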
# Settings: RAW264.7 macrophages, IL-1a HTRF, actives lie on both sides, screened at 100 nM (by protocol), cells primed 5 h with Pam3CSK4 first
# Method in brief: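 Using IL-1a HTRF as read-out, the screen measured release from RAW264.7 cells after 48h siRNA knockdown (100 nM), 5 h Pam3CSK4 priming and 24 h cytosolic LipidA. Values were expressed relative to negative-control wells as robust z-scores.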
row,Sequence,z-score
1,GCAGAUCACUGGAGUAAACTT against Spz1,-0.381 (inactive)
2,CCAUUCCUUAAAAGAGCAUTT against Lce1g,1.07 (inactive)
3,GGAAGAAUCGGAUCAAGAUTT against Dpep2,0.153 (inactive)
4,CGAUAUUUGGUGUGAAAUGTT against Tmem70,-0.609 (inactive)
5,CCCGAGAACAUCUUGUACGTT against Rps6ka4,2.69 (active)
6,GGAAAUCCAUCGUUAUUCUTT against Abca8a,2.08 (active)
7,GGGAAUCUUUAUCAGUGAGTT against Insc,0.429 (inactive)
8,GCAGUAAGUCAGUGCCUCATT against Atxn1,1.51 (inactive)
9,GGAAAUGUGGAAUACACCGTT against Prl7a2,1.39 (inactive)
10,GGAGUCUCCCAAAUGAAGATT against Son,-2.84 (active)
11,GGCCAAGAAUGAUCGUUCUTT against Gabrb3,0.00587 (inactive)
12,GGCAUUCAGAAAUCCAGUATT against Zdhhc2,-0.942 (inactive)
13,GCAGAGAGAGCGUGAAUCCTT against AB124611,0.598 (inactive)
14,GACUACAAAGGAGAGCAAATT against Igfbp6,2.07 (active)
15,GCCAACAGUACUUUGUUAATT against Chordc1,0.589 (inactive)
16,GCACAUUUGGACAACCAAUTT against AU018091,-0.973 (inactive)
17,GGCCUUCCUUGACCAAUCUTT against Ren1,-2.11 (active)
18,GGAAAUAGAUCCUUUUUGATT against 2510039O18Rik,0.861 (inactive)
19,GCCGCUAACUAAAGUCAAATT against Aloxe3,1.15 (inactive)
20,CCUGCUCCUUACAUCUCGCTT against Foxred2,1.51 (inactive)
21,GGGACAAGGCCUCGAUAUUTT against Ggps1,0.958 (inactive)
22,GCGAAUCCACUUAAUUCGATT against Abhd4,1.35 (inactive)
23,GGAGUCACCAGACUUGUGUTT against Svs3b,0.637 (inactive)

row,Sequence,z-score
1,GGCCUAUAAUUUCUUUACGTT against Cc2d2a,-0.823 (inactive)
2,CCACGGGAGACAAGAUUCUTT against Hmbs,3.18 (active)
3,GGAGAAGAGAAUAGAAGAATT against Ren1,-0.0528 (inactive)
4,GCGGUAUGGGAAGCUAAAGTT against Rhbdf1,0.617 (inactive)
5,CCAAGGUGCUGUUGGUAUATT against Ssr2,0.248 (inactive)
6,GGUCCUACAUCUCCUUCGATT against Cars,-0.194 (inactive)
7,GGUGAAGCAGUUUGACUUCTT against Rbm18,0.0154 (inactive)
8,GGCAAACGAAACACUAGCATT against Cacna1d,4.94 (active)
9,GGAUGUUACGAAGAAGAUUTT against Ash1l,-0.664 (inactive)
10,CGUGGGCCUAUGCUUGUCATT against Tsc1,0.32 (inactive)
11,GGCUGGUUUAUUUGUGGACTT against Cemip2,0.574 (inactive)
12,GGCUACACUCUGACAGCACTT against Znhit2,-0.666 (inactive)
13,CCAAGAAUGCCCAGCAAGUTT against E4f1,2.39 (active)
14,GGAAACUGGAUCAAACCAUTT against Smarcd3,-0.707 (inactive)
15,GGGAGUUGUAGUAUUAGUATT against Zfp94,-1.19 (inactive)
16,GGUGUUAAGUCACAAAAUGTT against Meis2,1.59 (inactive)
17,CGGGUGCCGGAAAGUUUAUTT against Klf7,2.84 (active)
18,GGAUAUUAUGUCUUUGCUATT against Ints2,0.499 (inactive)
19,CGAAGAGAGCUGCAUUAAATT against BC049715,-1.37 (inactive)
20,CCCAGUAUCAGACUAUCAUTT against Inpp4a,-0.178 (inactive)
21,GGCUCAUGAGAAGACACACTT against Zbtb17,0.204 (inactive)
22,GGAGCAAUUAAAGGUGUCATT against Fpr-rs3,-0.159 (inactive)
23,CCUAGACAAAGUUUCAAACTT against Xrcc4,-0.662 (inactive)

row,Sequence,z-score
1,CGACCAGUCACAAUGGUUATT against Edil3,1.43 (inactive)
2,CGAUGUACUCCAUGUUGGGTT against Bpifb6,3.47 (active)
3,GCGAGUUGAAGACUGAAGGTT against Ccdc68,1.44 (inactive)
4,CGCUAGCUUAUUUUCCGCCTT against Slc49a4,1.1 (inactive)
5,CAUUGUCAUUCUGCUGGCATT against Olfr1249,-0.0752 (inactive)
6,GGACAUUUUUGUCUCUAAATT against Pacc1,0.167 (inactive)
7,GGACAGCAGUAAAUAUACUTT against Coq3,0.423 (inactive)
8,CCAUGUUAGAACUGGGACUTT against Tafa2,2.44 (active)
9,CGGGAAGAAGUUCAUAAAUTT against Topbp1,0.36 (inactive)
10,GGCAAUGAAUUUAACAAUCTT against Zfp874a,-0.351 (inactive)
11,GGCGACAAAAAGGCUAAGCTT against Khnyn,0.437 (inactive)
12,GGACAUGGAUGACACUGAUTT against Tsr3,-1.99 (inactive)
13,GGCACUUCACAGACUUAGUTT against Selp,-0.682 (inactive)
14,GCCGCUACCUAUGAUGUCCTT against Kcne4,0.385 (inactive)
15,GGAAAGACCUAAGCAAUUATT against Klhl28,-0.287 (inactive)
16,GGAUAGCAAAUUCAUCACATT against Ptprg,-0.214 (inactive)
17,GGAAUACAAAUUCAAGAUCTT against Vamp5,-0.82 (inactive)
18,GGAUAAAGUUUAAGGAUGGTT against Vmn1r40,-0.43 (inactive)
19,GCAACGAGCAAAAAGCAUGTT against Htr2a,-0.794 (inactive)
20,CCAUCUGCAUCAAGAGAAATT against Kirrel2,0.709 (inactive)
21,GGAAAAUGGAAUCUUCGGUTT against Pus10,-1.4 (inactive)
22,GCCUUGAUAAUUUUGUAAGTT against Gimap9,0.533 (inactive)
